Results as given in PubChem BioAssay (NCATS).
A number with no mark means an inactive call. Inconclusive results are not listed. Active and inactive are the calls of the source. Unless noted, calls come from the whole dose curve; as a rule, active = well fitted curve in either direction with a large enough effect (not every such curve was filed as active); inconclusive = small, poorly fitted or top-dose-only effect, or another doubt; inactive = flat fitted curve, though single readings scatter.

Assays:
[1] = target: Lysosomal acid glucosylceramidase (Homo sapiens) (UniProt P04062); assay: Glucocerebrosidase-p2 (AID 348; in the data active = potency below about 10 µM; note: potency is the fitted concentration of half-maximal effect); conditions: purified GBA, blue fluorogenic substrate, 40 min
Summary of the method: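 Compounds titrated from 0.6 nM upwards against 0.2 nM enzyme in pH 5.9 citric acid/KH2PO4, taurocholate, tween-20; blue fluorogenic substrate 80 uM, 40 min room temperature, stopped and read Ex 365/Em 440 for AC50.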

[2] = AP1 Signaling Pathway (AID 357); conditions: ME-180 AP-1-bla reporter, EGF-induced, beta-lactamase ratio, 5 h; at 7.69 µM (top of the series) unless noted;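 note: ME-180 reporter cells stimulated with EGF at its EC50 level; % is set by controls: 0 for no effect and ±100 for the full control effect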
Summary of the method: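 Modulation of EGF-driven AP-1 transcription was assessed with a beta-lactamase reporter in ME-180 cells. Compound and EC50 EGF were co-incubated 5 hours at 37 °C before 2.5-hour CCF4 loading at room temperature and dual-emission reading.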

[3] = target: Cytochrome P450 1A2 (Homo sapiens) (UniProt P05177); assay: p450-cyp1a2 (AID 410; calls by dose curve; note: potency is the fitted concentration of half-maximal effect;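 for activity change, negative = inhibition: -100% = full effect of reference inhibitor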); conditions: recombinant CYP1A2, luciferin-ME demethylation, luminescence; series mostly up to 11.4 µM
Summary of the method: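 Inhibition was calculated relative to 57 uM furafylline (full inhibition). The reaction used human CYP1A2 at 20nM with Luciferin-ME at its Km, 100uM, driven by an NADPH-regenerating system for 60 min at room temperature.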

[4] = NFAT Signaling Pathway (AID 444); conditions: Jurkat NFAT-bla M1, carbachol, beta-lactamase ratio, 5 h; at 7.69 µM (top of the series) unless noted;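 note: carbachol stimulus at about its EC50 of 1 µM final; % is set by controls: 0 for no effect and ±100 for the full control effect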
Summary of the method: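 Read-out: CCF4 FRET ratio (460 nm/530 nm) after 1 h RT dye loading, used for %activity and AC50 from titration series. Cells: Jurkat NFAT-β-lactamase/M1 line, treated with compound plus 1 uM carbachol for 5 h, 37 °C.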

[5] = Stat Signaling Pathway (AID 446); conditions: ME-180 SIE beta-lactamase reporter, IL-6 stimulated, 5 h; at 7.69 µM (top of the series) unless noted;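 note: ME-180 cervical cancer cells given 40 pM IL-6 alongside compound; SIE-controlled beta-lactamase reporter measured as 460/530 nm FRET emission ratio; % is set by controls: 0 for no effect and ±100 for the full control effect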
Summary of the method: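 Screening format detects activators and inhibitors alike: ME-180 SIE-bla cells stimulated at 40 pM IL-6 for 5 hrs with compound, then dual-emission beta-lactamase read at 405 nm excitation.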

[6] = target: Glucocorticoid receptor (Homo sapiens) (UniProt P04150); assay: GR-GFP Redistribution (AID 450;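 active = compounds whose dose series gives a full or clear partial fitted curve of increased nuclear translocation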; note: potency is the fitted concentration of half-maximal effect); conditions: U2OS GR-GFP nuclear translocation, laser cytometry, 2 h
[7] = target: Mitogen-activated protein kinase 10 (Mus musculus) (UniProt Q61831); assay: JNK3 AlphaScreen Assay (AID 530); conditions: JNK3 lysate, c-Jun phosphorylation; series mostly up to 11.4 µM;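 note: kinase came from lysate of stimulated human HepG2 cells; signal reports phosphorylation of biotinylated GST-cJun 1-79 at Ser73 with 10 µM ATP; % is set by controls: 0 for no effect and ±100 for the full control effect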
Summary of the method: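 Room-temperature AlphaScreen kinase assay; pre-activated HepG2 lysate as JNK3 source, biotin-GST-cJun(1-79) substrate, 10 uM ATP, compound 15 min preincubation.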

[8] = target: 3',5'-cyclic-AMP phosphodiesterase 4B (Homo sapiens) (UniProt Q07343); assay: qHTS Assay for Inhibitors of PDE-IV (AID 607; active = well fitted activation curve with a large enough effect in the main read-out, with a control signal flat, not every such curve was filed as active; note: % of control where 0% means no effect); conditions: HEK293 ACTOne CNG channel cells, membrane potential fluorescence; series mostly up to 22.9 µM
Summary of the method: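 The readout is membrane depolarisation from a cAMP-sensing CNG channel, detected with a potential dye at ex 535/em 590. Cells were HEK293-derived (endogenous PDE-IV) at 1000 cells/well, titrated up to 22.9 uM final.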

[9] = target: Cytochrome P450 2C9 (Homo sapiens) (UniProt P11712); assay: qHTS Assay for Inhibitors and Substrates of Cytochrome P450 2C9 (AID 883; active = well fitted curve in the direction sought with a large enough effect; an effect the other way counts as inactive or inconclusive; note: potency is the fitted concentration of half-maximal effect; nearly all actives have a fitted effect of over 60% in size); conditions: recombinant CYP2C9, luciferin-H luminescence, 60 min; series mostly up to 11.4 µM
Summary of the method: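 Luminescent read-out of deoxyluciferin hydroxylation, normalized to 57uM sulphaphenazole (AC100). Reaction: 10nM enzyme, 100uM Luciferin-H (equal to KM), 25mM KPO4, 10 min compound preincubation, then 60 min with NADPH regeneration, both at 37C.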

[10] = target: Cytochrome P450 2C19 (Homo sapiens) (UniProt P33261); assay: qHTS Assay for Inhibitors and Substrates of Cytochrome P450 2C19 (AID 899; active = well fitted curve in the direction sought with a large enough effect; an effect the other way counts as inactive or inconclusive; note: nearly all actives have a fitted effect of over 60% in size; note: potency is the fitted concentration of half-maximal effect); conditions: recombinant CYP2C19, luciferin-H EGE luminescence; series mostly up to 11.4 µM
Summary of the method: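 Luminescence readout of luciferin formed from 10uM Luciferin-H EGE (KM level) by 5 nM CYP2C19 in 50mM KPO4. 60 min NADPH-driven reaction at 37C after 10 min compound preincubation; data scaled to 57uM ketoconazole inhibition.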

[11] = target: Glucocorticoid receptor (Homo sapiens) (UniProt P04150); assay: GR-EFC Redistribution (AID 451; calls by dose curve; note: potency is the fitted concentration of half-maximal effect); conditions: CHO-K1 GR-EFC translocation, beta-gal luminescence, 2 h
Summary of the method: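 Translocation of GR-ED fusion to nuclear EA restores b-gal, read by luminescence after 1 h room-temperature detection. Engineered CHO-K1 biosensor cells, 1,000/well, exposed 2 h at 37 C to titrations up to 46 uM final.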

[12] = target: Cytochrome P450 2D6 (Homo sapiens) (UniProt P10635); assay: qHTS Assay for Inhibitors and Substrates of Cytochrome P450 2D6 (AID 891; active = well fitted curve in the direction sought with a large enough effect; an effect the other way counts as inactive or inconclusive; note: potency is the fitted concentration of half-maximal effect; nearly all actives have a fitted effect of over 60% in size); conditions: recombinant CYP2D6, luciferin-ME EGE luminescence; series mostly up to 11.4 µM
Summary of the method: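 Human CYP2D6 (5 nM) with 30 uM Luciferin-ME EGE (at Km) in 100 mM KPO4, compound preincubated 10 min, then NADPH regeneration system for 60 min at room temperature. Luciferin read by luminescence; normalized to 1.43 uM quinidine.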

[13] = target: Cytochrome P450 3A4 (Homo sapiens) (UniProt P08684); assay: qHTS Assay for Activators of Cytochrome P450 3A4 (AID 885; active = well fitted curve in the direction sought with a large enough effect; an effect the other way counts as inactive or inconclusive; note: nearly all actives have a fitted effect of over 65% in size); conditions: recombinant CYP3A4, Luciferin-PPXE luminescence, 60 min; series mostly up to 11.4 µM
Summary of the method: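 Steps: enzyme/substrate mix dispensed; compound added, 10 min RT; NADPH regeneration solution added, 60 min RT; luciferin detection buffer stops reaction; 20 min later luminescence measured.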

[14] = target: Cytochrome P450 3A4 (Homo sapiens) (UniProt P08684); assay: qHTS Assay for Inhibitors and Substrates of Cytochrome P450 3A4 (AID 884; active = well fitted curve in the direction sought with a large enough effect; an effect the other way counts as inactive or inconclusive; note: potency is the fitted concentration of half-maximal effect; nearly all actives have a fitted effect of over 50% in size); conditions: recombinant CYP3A4, Luciferin-PPXE luminescence; series mostly up to 57.1 µM
Summary of the method: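 20 nM human CYP3A4 with 25 uM Luciferin-PPXE (at KM) in 200 mM KPO4, preincubated 10 min with compound; NADPH regeneration started a 60 min RT reaction. Luciferin detected by luminescence, normalized to 57 uM ketoconazole as full inhibition.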

Cytochrome P450 1A2 (Homo sapiens), sequence (P05177 whole entry, looked up): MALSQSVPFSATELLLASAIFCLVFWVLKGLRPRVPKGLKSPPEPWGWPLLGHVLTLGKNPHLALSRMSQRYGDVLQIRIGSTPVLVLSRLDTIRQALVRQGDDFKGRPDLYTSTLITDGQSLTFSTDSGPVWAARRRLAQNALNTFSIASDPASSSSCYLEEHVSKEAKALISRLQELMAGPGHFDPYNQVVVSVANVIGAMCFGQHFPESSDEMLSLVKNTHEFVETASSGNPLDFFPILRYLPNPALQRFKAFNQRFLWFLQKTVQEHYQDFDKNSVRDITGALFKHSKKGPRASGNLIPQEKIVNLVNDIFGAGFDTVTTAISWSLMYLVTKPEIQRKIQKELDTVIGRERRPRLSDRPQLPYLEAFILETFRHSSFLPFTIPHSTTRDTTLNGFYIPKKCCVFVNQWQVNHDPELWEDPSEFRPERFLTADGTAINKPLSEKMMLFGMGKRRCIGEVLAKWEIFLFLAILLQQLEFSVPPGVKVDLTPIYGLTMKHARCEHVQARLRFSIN
Lysosomal acid glucosylceramidase (Homo sapiens), sequence (P04062 whole entry, looked up): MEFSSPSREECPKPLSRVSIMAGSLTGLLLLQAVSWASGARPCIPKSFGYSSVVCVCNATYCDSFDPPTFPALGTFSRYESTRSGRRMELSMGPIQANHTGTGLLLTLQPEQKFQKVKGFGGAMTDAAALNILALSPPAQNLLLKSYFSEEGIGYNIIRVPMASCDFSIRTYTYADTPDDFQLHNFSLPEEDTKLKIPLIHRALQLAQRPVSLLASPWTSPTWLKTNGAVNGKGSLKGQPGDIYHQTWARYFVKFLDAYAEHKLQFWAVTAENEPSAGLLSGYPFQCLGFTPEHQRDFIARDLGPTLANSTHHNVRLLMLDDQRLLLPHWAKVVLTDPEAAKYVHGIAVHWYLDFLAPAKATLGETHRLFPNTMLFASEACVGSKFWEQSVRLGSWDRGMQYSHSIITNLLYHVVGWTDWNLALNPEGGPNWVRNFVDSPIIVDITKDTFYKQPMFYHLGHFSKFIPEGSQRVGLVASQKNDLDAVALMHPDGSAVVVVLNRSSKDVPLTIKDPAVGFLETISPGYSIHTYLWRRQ
Glucocorticoid receptor (Homo sapiens), sequence (P04150 whole entry, looked up, the tested form may be a part): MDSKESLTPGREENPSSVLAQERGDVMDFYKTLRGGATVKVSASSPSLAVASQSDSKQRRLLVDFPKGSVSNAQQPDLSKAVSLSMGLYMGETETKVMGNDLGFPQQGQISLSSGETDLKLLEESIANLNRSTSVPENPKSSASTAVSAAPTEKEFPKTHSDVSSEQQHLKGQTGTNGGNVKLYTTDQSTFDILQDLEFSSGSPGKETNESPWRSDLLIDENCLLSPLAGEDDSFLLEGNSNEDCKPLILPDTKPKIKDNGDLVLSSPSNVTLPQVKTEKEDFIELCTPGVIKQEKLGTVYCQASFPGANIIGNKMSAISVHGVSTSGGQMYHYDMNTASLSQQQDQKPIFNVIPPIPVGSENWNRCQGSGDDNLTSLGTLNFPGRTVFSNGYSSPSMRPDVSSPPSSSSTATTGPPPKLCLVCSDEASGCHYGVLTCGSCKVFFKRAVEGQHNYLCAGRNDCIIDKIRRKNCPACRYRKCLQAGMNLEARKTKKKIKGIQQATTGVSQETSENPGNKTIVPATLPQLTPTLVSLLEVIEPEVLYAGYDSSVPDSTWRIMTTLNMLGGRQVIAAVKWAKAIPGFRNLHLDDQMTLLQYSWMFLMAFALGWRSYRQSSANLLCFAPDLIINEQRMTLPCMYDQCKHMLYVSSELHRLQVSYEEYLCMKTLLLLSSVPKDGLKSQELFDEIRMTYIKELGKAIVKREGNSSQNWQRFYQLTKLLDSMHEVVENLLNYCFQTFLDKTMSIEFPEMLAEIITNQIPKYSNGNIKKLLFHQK
3',5'-cyclic-AMP phosphodiesterase 4B (Homo sapiens), sequence (Q07343 whole entry, looked up): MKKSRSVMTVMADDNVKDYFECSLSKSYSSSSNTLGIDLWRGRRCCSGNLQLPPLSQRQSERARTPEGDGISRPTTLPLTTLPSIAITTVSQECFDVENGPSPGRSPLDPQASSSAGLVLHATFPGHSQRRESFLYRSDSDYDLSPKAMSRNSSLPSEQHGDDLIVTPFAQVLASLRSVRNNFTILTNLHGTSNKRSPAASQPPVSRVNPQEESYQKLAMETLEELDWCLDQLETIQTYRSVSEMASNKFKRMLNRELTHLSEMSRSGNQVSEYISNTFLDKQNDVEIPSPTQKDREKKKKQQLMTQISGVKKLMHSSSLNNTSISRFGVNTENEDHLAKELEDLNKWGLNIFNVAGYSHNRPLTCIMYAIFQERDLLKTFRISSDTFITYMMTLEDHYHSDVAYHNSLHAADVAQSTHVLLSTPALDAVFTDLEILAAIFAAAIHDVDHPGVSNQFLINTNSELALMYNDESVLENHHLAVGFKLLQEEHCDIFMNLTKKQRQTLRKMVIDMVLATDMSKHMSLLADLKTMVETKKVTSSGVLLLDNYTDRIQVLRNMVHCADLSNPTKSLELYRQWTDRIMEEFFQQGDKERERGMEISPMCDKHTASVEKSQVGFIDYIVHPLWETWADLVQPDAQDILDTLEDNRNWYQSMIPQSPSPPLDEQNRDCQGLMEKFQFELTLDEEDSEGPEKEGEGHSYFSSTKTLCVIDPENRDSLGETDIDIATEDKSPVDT
Cytochrome P450 3A4 (Homo sapiens), sequence (P08684 whole entry, looked up): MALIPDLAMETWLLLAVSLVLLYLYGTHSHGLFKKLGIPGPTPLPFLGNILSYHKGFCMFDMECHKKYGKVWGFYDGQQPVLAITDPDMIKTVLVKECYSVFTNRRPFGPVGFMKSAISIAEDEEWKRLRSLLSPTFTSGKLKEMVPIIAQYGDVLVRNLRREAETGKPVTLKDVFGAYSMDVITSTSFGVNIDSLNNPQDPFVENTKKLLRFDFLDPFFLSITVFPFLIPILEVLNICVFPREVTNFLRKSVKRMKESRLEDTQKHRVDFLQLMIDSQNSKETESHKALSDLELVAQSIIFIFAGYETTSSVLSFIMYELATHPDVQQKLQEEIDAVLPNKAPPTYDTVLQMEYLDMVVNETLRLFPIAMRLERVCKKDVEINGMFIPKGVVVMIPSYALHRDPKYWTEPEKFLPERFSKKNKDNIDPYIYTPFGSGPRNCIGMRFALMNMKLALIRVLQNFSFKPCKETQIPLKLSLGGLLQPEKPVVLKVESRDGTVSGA
Cytochrome P450 2C19 (Homo sapiens), sequence (P33261 whole entry, looked up): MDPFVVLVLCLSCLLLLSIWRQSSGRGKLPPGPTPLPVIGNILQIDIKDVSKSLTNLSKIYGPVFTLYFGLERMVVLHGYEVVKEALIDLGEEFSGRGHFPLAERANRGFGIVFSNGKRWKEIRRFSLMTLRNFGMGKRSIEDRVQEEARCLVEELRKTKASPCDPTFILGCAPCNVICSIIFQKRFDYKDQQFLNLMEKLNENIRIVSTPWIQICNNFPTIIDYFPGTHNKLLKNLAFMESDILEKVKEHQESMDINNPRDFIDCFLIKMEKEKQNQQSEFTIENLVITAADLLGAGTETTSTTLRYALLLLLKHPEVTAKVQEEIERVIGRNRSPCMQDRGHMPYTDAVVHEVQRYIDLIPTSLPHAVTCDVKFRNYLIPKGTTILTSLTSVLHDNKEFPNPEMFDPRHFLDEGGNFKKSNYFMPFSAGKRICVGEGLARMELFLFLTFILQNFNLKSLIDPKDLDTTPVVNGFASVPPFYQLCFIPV
Cytochrome P450 2D6 (Homo sapiens), sequence (P10635 whole entry, looked up): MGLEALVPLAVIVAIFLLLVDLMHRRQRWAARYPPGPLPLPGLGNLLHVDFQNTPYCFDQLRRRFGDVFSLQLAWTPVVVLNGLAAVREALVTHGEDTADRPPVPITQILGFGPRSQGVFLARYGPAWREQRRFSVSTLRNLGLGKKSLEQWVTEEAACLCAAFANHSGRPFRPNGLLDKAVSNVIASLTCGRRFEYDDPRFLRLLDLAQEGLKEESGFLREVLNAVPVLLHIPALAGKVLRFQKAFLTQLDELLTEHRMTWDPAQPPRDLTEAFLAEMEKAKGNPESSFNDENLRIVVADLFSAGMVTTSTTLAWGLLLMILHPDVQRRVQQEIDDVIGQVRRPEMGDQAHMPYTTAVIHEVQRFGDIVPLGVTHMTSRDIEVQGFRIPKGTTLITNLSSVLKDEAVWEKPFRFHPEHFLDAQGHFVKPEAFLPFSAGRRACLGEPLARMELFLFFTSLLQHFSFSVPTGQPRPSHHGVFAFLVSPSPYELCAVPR
Cytochrome P450 2C9 (Homo sapiens), sequence (P11712 whole entry, looked up): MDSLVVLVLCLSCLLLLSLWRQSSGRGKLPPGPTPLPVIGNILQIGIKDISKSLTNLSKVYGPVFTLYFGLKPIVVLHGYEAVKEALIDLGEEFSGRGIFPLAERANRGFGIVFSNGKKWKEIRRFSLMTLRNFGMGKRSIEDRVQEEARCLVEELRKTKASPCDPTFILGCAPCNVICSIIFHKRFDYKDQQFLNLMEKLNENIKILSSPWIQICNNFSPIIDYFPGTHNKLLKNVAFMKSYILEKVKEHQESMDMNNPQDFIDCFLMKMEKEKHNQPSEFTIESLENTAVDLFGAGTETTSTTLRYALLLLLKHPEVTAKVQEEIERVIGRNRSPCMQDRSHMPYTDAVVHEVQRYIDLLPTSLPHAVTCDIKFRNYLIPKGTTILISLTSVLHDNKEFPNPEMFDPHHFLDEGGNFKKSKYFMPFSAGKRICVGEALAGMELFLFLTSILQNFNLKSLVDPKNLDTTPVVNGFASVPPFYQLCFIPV

| SMILES | Potency [1] | activity change, negative = inhibition [2] | Potency [3] | activity change, negative = inhibition [4] | activity, negative = inhibition [5] | Potency [6] | Potency [7] | Potency [8] | Potency [9] | Potency [10] | Potency [11] | Potency [12] | Potency [13] | activity change, negative = inhibition [3] | Potency [14] |
| --- | --- | --- | --- | --- | --- | --- | --- | --- | --- | --- | --- | --- | --- | --- | --- |
| O=C(O)c1ccc(SSc2ccc(C(=O)O)cn2)nc1 | > 11.4 µM | -2.82% | 3.16 µM (active) | 5.74% | 15.8% | > 46 µM | inactive | inactive | 1.58 µM (active) | 2.51 µM (active) |  |  |  |  |  |
| CN(Cc1cc(Cl)cc(Cl)c1O)Cc1c(O)ccc2ccccc12 | > 11.4 µM | -8.51% | 0.631 µM (active) | -4.41% | -1.99% |  | inactive | inactive |  | 1.26 µM (active) | > 9.22 µM | 1.26 µM (active) |  |  |  |
| O=C(O)CCCSc1ccccc1 | > 11.4 µM | -2.81% | inactive | -1.05% | 4.11% |  | inactive | inactive |  |  | > 9.22 µM |  |  |  |  |
| C/C(=N/Nc1nc(C)cc(=O)[nH]1)C(=O)O | > 11.4 µM | 1.69% | inactive | 1.78% | -0.204% |  | inactive | inactive |  |  | > 9.22 µM |  |  |  |  |
| CSc1nc(C)cc(Nc2ccc(O)c(CN3CCOCC3)c2)n1 | > 11.4 µM | -11.8% | 3.98 µM (active) | 12.3% | -6.58% |  | inactive |  |  |  | > 9.22 µM |  |  |  |  |
| C/C(=N\NC(N)=S)c1ccc[nH]1 | > 11.4 µM | 0.43% | 3.16 µM (active) | 12% | -24.4% |  | inactive | inactive |  |  | > 9.22 µM |  |  |  |  |
| O=C(O)C[C@H](Cc1ccccc1Cl)C(=O)O | > 11.4 µM | -0.0824% | inactive | -7.65% | 13.9% |  | inactive | inactive |  |  | > 9.22 µM |  |  |  |  |
| Clc1ccc(C=Nc2ccc3c(c2)Cc2ccccc2-3)c(Cl)c1 | > 11.4 µM | 3.71% | 0.794 µM (active) | 23.1% | 12.8% |  | inactive | inactive |  |  | > 9.22 µM |  |  |  |  |
| CSc1nnnc2ccccc12 | > 11.4 µM | -4.35% | 3.16 µM (active) | 3.54% | 0.181% | > 46 µM | inactive | inactive |  | inactive |  |  |  |  |  |
| O=C(Nc1cccc(Cl)c1)Nn1cnnc1 | > 11.4 µM | 0.989% | 3.16 µM (active) | -6.38% | -6.44% | > 46 µM | inactive | inactive |  |  |  |  | inactive |  |  |
| O=C(O)Cc1cc(Cl)ccc1O | > 11.4 µM | -8.98% | inactive | -0.2% |  | > 46 µM | inactive | inactive |  |  | > 9.22 µM |  |  |  |  |
| Nc1ccn([C@@H]2O[C@H](COC(=O)C34CC5CC(CC(C5)C3)C4)[C@@H](O)[C@@H]2O)c(=O)n1 | > 11.4 µM | 9.17% |  | 16.8% |  | > 46 µM | inactive | inactive |  |  | > 9.22 µM |  |  | -18.7% [at 2.29 µM] |  |
| O=C(C[N+]1(c2ccccc2)CCOCC1)c1ccccc1 | > 11.4 µM | -5.21% | 3.98 µM (active) | 11.5% |  | > 46 µM | inactive | inactive |  |  | > 9.22 µM |  |  |  |  |
| Cc1ccc(C)c(C(=N)c2ccccc2Cc2ccccc2)c1 | > 11.4 µM | 1.26% |  | -12.9% |  | > 46 µM | inactive | inactive |  |  | > 9.22 µM |  | inactive | -6.8% [at 2.29 µM] | 3.98 µM (active) |
| CC1=NN(c2ccccc2)C(=O)[C@@H]1N=Nc1ccc(S(N)(=O)=O)cc1 | > 11.4 µM | 6.08% | 1.26 µM (active) | 9.48% |  | > 46 µM | inactive | inactive |  |  | > 9.22 µM |  |  |  |  |
| CN(C)C[C@H]1CCC[C@@H](CN(C)C)C1=O | > 11.4 µM | 5.24% | inactive | -4.78% |  | > 46 µM | inactive | inactive |  |  | > 9.22 µM |  | inactive |  |  |
| O=C(O)c1nnsc1-c1csnn1 | > 11.4 µM | 2.29% | inactive | 4.42% |  | > 46 µM | inactive | inactive |  |  | > 9.22 µM |  |  |  |  |
